Our source for the growth values is PubChem BioAssay (NCI).

This is part of a sample that, as a whole, favours compounds with a hit. Of some 83,000 tested, about 20% had one in any assay.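 Negative percent growth values reflect cell death: -40 means 40% of the cells present at the start died, and -100 means all died.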 Values without a mark were called inactive. Calls of active or inactive are those of the source.

The test system of this assay is NCI-H23 lung. The assay is described as follows: NCI-60 one-dose screen, 48 h (100 = growth as untreated, 0 = no growth, -100 = all killed). The settings on record: 10 µM unless noted. How it is done: Growth inhibition of the NCI-H23 human Non-Small Cell Lung tumor cell line is measured as a screen for anti-cancer activity. Cells are grown in 96 well plates and exposed to the test compound for 48 hours. Compounds are tested at a single concentration, which is 10^-5 M for most compounds. The reported endpoint is percent growth (GI% or GIPRCNT), where numbers from 0 - 100% represent growth inhibition, and numbers from -100% - 0 represent cell death. For example, a value of 40 represents 60% growth inhibition. A value of 0 means no net growth occurred over the course of the experiment. A value of -40 indicates 40% of cells at the beginning of the experiment died by the end of the experiment. A value of -100 means all cells are dead at the end of the experiment.
NCI-60 Human Tumor Cell Lines Screen was performed using the standard one-dose NCI protocol, which is described in more detail at https://dtp.cancer.gov/discovery_development/nci-60/default.htm.
Compounds with GIPRCNT values below 10 were considered active. Activity score was based on GIPRCNT using the following formula: […]
Score is 0 for GIPRCNT values of 100 or above, 50 for GIPRCNT values of 0, and 100 for GIPRCNT values of -100.
Regarding `O=C1CCC(C(=O)NN(c2ccccc2)c2ccccc2)N1` (stereo not given), the growth was 108%. Regarding `COc1ccc(C(O)c2cc3c(N)c(C(=O)Nc4cccc(Cl)c4)sc3nc2C)cc1` (stereo not given), the growth is 37.8%. Regarding `Cc1ccc(N=Nc2c(N)nn(-c3ccccc3)c2N)cc1`, the growth was 6.74% (active). Turning to `CCN1C(=O)N(CC)C2C1NN=c1s/c(=C\c3cc4ccccc4[nH]3)c(=O)n12` (stereo not given), the growth was 34.8%. Turning to `CC(=O)c1cc(-c2ccccc2N)n(-c2ccc3c(c2)OCO3)c1C`, the growth is 43.4%. With `CN(C)c1ccc(-c2cc(-c3ccc(Nc4nc(Nc5ccc(Cl)cc5)nc(Nc5ccc(Cl)cc5)n4)cc3)nc(N)c2C#N)cc1`, the growth is 87.8%. For `CC[C@]12C=CCN3CC[C@@]4(c5ccc(OC)cc5N(C)[C@H]4[C@@](O)(C(=O)OC)[C@@H]1OC(=O)CCCN1CCOCC1)[C@@H]32`, the growth was 106%.

Regarding `COc1ccc2nc3cc(Cl)ccc3c(NCCN)c2c1`, the growth was -33.6% (active). Regarding `O=C(CCCCCCN1CC(=O)N2[C@@H](c3ccc(Cl)cc3)c3[nH]c4ccccc4c3C[C@H]2C1=O)NO`, the growth was 71.3%. For the compound `CCOC(=O)Nc1nc2ccc(SCC(C)C)cc2s1`, the growth is 40.9%. On to `Fc1ccc(CNc2c3ccccc3nc3ccccc23)cc1`, for which the growth was 31.6%. Next, `Nc1c(C(=O)O)cc(Cl)cc1[N+](=O)[O-]`: 90.6%; `CCCCCCC(=O)Nc1ncc(Cc2ccc(C)cc2)s1`: 59.3%. Take `CN(C)Cc1ccc(C(=O)Nc2ccc3ncnc(Nc4ccc(Oc5cccc(F)c5)c(Cl)c4)c3c2)cc1`: the growth was 49.5%. In the case of `O=C1c2cccnc2C(=O)c2c1c(C(=O)OCCCN1CCCCC1)c1ccccn21`, the growth is -48.5% (active).

With `COc1ccc(NC(=O)c2sc3nc4c(cc3c2N)CCCC4)cc1`, the growth was 28%. Take `N=C(N)c1ccc(-c2ccc(-c3ccc(Cl)cc3)o2)o1`: the growth was 29%. `COc1ccc(C2=C/C(=C\c3ccc(Cl)cc3)C(=O)N2/N=C/c2ccc(Cl)cc2)cc1`: the growth is 103%. Regarding `CCN(CC)S(=O)(=O)c1ccc(S(=O)(=O)N2CCC[C@@H](C(=O)N3CCN(C(=O)OC(C)(C)C)CC3)C2)cc1`, the growth was 53.6%. With `C=C(C)[C@@H]1CC[C@]2(CO)CC[C@]3(C)[C@H](CC[C@@H]4[C@@]5(C)CCC(NCCc6ccc(O)cc6)C(C)(C)[C@@H]5CC[C@]43C)[C@@H]12` (stereo not given in full), the growth is -86.6% (active). As for `COc1ccc(-c2ccc(-c3ccc(C(=N)N)cn3)s2)cc1`, the growth was 98.8%. For `COc1ccc(NC(=O)c2cccc(C3CCc4c(cc(OC)c(OC)c4OC)O3)c2)cc1` (stereo not given), the growth was 52.1%. With `O=[N+]([O-])/C(=C\c1ccco1)c1ccccc1Cl`, the growth was 92.3%. For the compound `COc1cc2c(c(OC)c1OC)C(=O)N[C@@H]1[C@@H](O)[C@@H](O)[C@H](O)C[C@@H]21`, the growth was 106%.

As for `N#Cc1c(-c2cccc([N+](=O)[O-])c2)cc(-c2ccc(Nc3nc(Nc4ccc(F)cc4)nc(Nc4ccc(F)cc4)n3)cc2)nc1N`, the growth was 98.6%.

`CCOC(=O)c1c(C)nn(CC(O)c2ccccc2)c1NC(=O)Nc1cccc(F)c1` (stereo not given): the growth is 97%. Next, `Cn1ccnc1C(=O)/C=C/c1ccc(C(=O)Nc2ccc(F)cc2)cc1`: 15.9%; `COc1ccc(-c2cc(-c3ccc(OC)cc3)nc(NCCCNc3ccnc4cc(Cl)ccc34)n2)cc1`: 81.3%.

For the compound `COc1ccc(-c2cc(C(=O)N3N=C(c4ccc(N)cc4)CC3c3ccccc3)c3ccccc3n2)cc1` (stereo not given), the growth was 56.7%. For `CCCCn1sc(=O)n(Cc2ccc(CNC(=O)OCc3ccc4c(Br)cc(Br)c(O)c4n3)cc2)c1=O`, the growth was 36.1%. For `C/C(C=O)=C\c1ccc2c(c1)OCO2`, the growth is 102%.

Consider `Cn1cc(-c2csc(-c3cn(C)c4ccc(Br)cc34)n2)c2cnccc21`, for which the growth was -28.7% (active). As to `Cc1cccc(N2CCN(C(=S)c3ccc4c(c3)OCO4)CC2)c1`, the growth is 31.3%. For the compound `COc1cc2ncnc(Nc3ccc(F)c(Cl)c3)c2cc1OCC(=O)N1CCN(c2ccc(F)cc2)CC1`, the growth is 97%. Next, `COc1cc(C2=NN(C(C)=O)C(c3ccc(N(C)C)cc3)C2)cc(OC)c1OC` (stereo not given): 88.8%; `NC(=O)c1ccc(NC(=O)c2oc3ccccc3c2-c2cnn(-c3ccccc3)c2)cc1`: -21.9% [50 µM] (active). Next, `CNC(=O)c1cc(Oc2ccc3nc(NC(=O)Nc4ccc(Cl)c(Cl)c4)sc3c2)ccn1`: 28.9%; `COc1ccc(Cn2cc(C(=O)N=Nc3c(O)[nH]c4c(Cl)cccc34)nn2)cc1`: 99.3%; `COc1ccc(C2C(C#N)=C(N)Oc3c2sc2c(Br)cccc32)cc1` (stereo not given): 36.3%. Turning to `COc1ccc2[nH]cc(-c3nc(-c4cn(C)c5ccncc45)cs3)c2c1`, the growth is 93.9%.
